Shown are actives, neighbours in structure and some others; about 3.5% of the full set was active somewhere.
mHTT CaM bind: mHTT-calmodulin interaction abrogation | P42858 | 3.6% of 190,000 active | inhibition, % at 15 µM | AlphaScreen His-mHTT/GST-CaM binding, luminescence | AID 1671202;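 also: 0% = both proteins with DMSO and 100% = one protein alone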
Pf apPOL inh: Pf-apPOL DNA polymerase inhibition; inhibition, % at 10 µM; Recombinant Pf-apPOL, molecular beacon fluorescence, 1.5 h; AID 1794808; 0.25% of 210,000 active
Numbers without * were called inactive; i = inactive; . = no result shown; + = active, no number; ! = repeats disagree. Rule as the data show it: active = inhibition above about 50%; inactive = the rest.

SMILES | mHTT CaM bind | Pf apPOL inh
Cc1ccc(C)c(N2CCN(C(=O)CCC(=O)N3CCCn4nc(C)cc43)CC2)c1 | 46.4 | 0.8
OCCSc1nnc(COc2ccc(Br)cc2)n1-c1ccccc1 | 57.3* | -19.6
Cc1cccc(-c2noc(C3CCCN3C(=O)Cc3cccc(Cl)c3)n2)c1 (stereo not drawn) | 79.4* | -5.5
COc1ccc(Oc2ccc(C(F)(F)F)cc2NC(=O)c2ccc(OC)cc2)cc1 | . | 21.3
COc1cc(/C=C2/C(=O)N(c3cccc(Cl)c3)N=C2C)cc(Br)c1O | 78.0* | -2.3
c1ccc(-c2csc(Nc3ncccn3)n2)nc1 | 98.0* | -1.2
Cc1ccnc(N2CCC(C(=O)NCCCN3CCN(C4CCCCC4)CC3)CC2)n1 | 5.4 | -2.2
Cc1ccc(CNC(=O)c2c[nH]n3c(=O)cc(CSc4ccc(Cl)cc4)nc23)cc1 | 65.0* | 46.7
Cc1cc(C(=O)N2CC(c3nc4ccccc4[nH]3)C2)no1 | -9.7 | -2.4
Nc1ccc(C2Nc3ccccc3C3C=CCC32)cc1 (stereo not drawn) | 85.3* | -11.1
CC1(C(=O)NCc2ccc(F)cc2)CCCN(S(=O)(=O)c2ccccc2Cl)C1 (stereo not drawn) | 1.0 | 1.5
Cc1noc(C)c1S(=O)(=O)NCCC1CCN(C(=O)c2ccccc2)CC1 | 36.6 | -3.7
CC(C)C(=O)NC(c1ccc2c(c1)OCO2)c1cc(Cl)c2cccnc2c1O (stereo not drawn) | 62.0* | -7.6
Cc1ccc(C2=NN(C(=O)CCC(=O)O)C(c3ccc(Br)cc3)C2)cc1 (stereo not drawn) | 11.0 | 72.5*
CC1(C(=O)NC2CCCCCCC2)CCC(=O)N1CCc1ccccc1 (stereo not drawn) | -2.2 | 4.6
COc1ccc(NC(=O)c2csc(-c3ccc(C)n3C)n2)cc1 | 62.4* | -2.7
COc1ccc(C(=O)COc2ccc3c(c2)OC(=Cc2cccc(OC)c2OC)C3=O)cc1 | -3.9 | -3.0
COc1ccc(C(=O)Nc2nnc(Cc3ccccc3)s2)cc1OC | 0.8 | 1.4
Oc1ccc(-c2csc(Nc3ncccn3)n2)c(O)c1 | 9.0 | -2.6
c1ccc(-c2csc(Nc3ncccn3)n2)cc1 | -5.4 | -3.8
CC1(C)CC(=O)C2=C(C1)NC1=C(C(=O)c3ccccc31)C2c1ccc(F)cc1 (stereo not drawn) | 62.0* | -6.3
CCOC(=O)c1oc2cc(OCC(=O)OC(C)(C)C)ccc2c(=O)c1-c1ccc(OC)cc1 | 2.4 | -2.1
CCN1CCN(CCC(C)c2ccccc2)CC1 (stereo not drawn) | 2.2 | -1.3
CCc1[nH]nc(-c2cccc(OC)c2)c1NC(=O)C1CCCC1 | 17.9 | 3.1
O=C(Nc1cccc(Cl)c1)c1cc(S(=O)(=O)NCCc2ccc(Cl)cc2)ccc1F | 80.0* | -7.9
SMILES | mHTT CaM bind | Pf apPOL inh
CC(=O)NC(c1ccccc1Cl)c1cc([N+](=O)[O-])c2cccnc2c1O (stereo not drawn) | 100.0* | 1.4
COc1ccccc1NC(=O)c1c(N)sc2c1CCCC2 | 30.7 | -4.5
CC(C)S(=O)(=O)c1ccc(CC(=O)Nc2ccc3c(c2)CCC(=O)N3)cc1 | -6.8 | -4.6
CCCN(CCC)Cc1c(O)ccc2c1OC(=Cc1ccco1)C2=O | 8.6 | -2.9
CN(CC(=O)NCCC1=CCCCC1)S(=O)(=O)c1ccc2[nH]c3c(c2c1)CCCC3 | 63.1* | -9.6
O=C(CSC1CCCC1)NCCn1nc(-c2ccco2)ccc1=O | 4.9 | -5.7
CN(C)c1cccc(C(=O)N2CCC(CCOc3cccc(F)c3)CC2)c1 | 83.8* | -2.2
N[C@@H](Cc1ccc(O)c(O)c1)C(=O)O | . | 8.5
Cc1ccc(NC(=O)C2CC(=O)N(CCc3c[nH]c4ccc(F)cc34)C2)c(C)c1 (stereo not drawn) | 8.2 | -2.4
O=C(NCc1ccccn1)c1ncn[nH]1 | 42.7 | 0.2
CCCOC(=O)CSC1=C(C#N)C(c2ccc(OC)cc2)C2=C(CC(C)(C)CC2=O)N1 (stereo not drawn) | -0.1 | 2.8
COc1ccc(C2=N/C(=C\c3sccc3C)C(=O)O2)cc1 | -2.0 | -6.7
Cc1ccc(N2CCC(NC(=O)NC(C)C)C2=O)cc1 (stereo not drawn) | -5.7 | 3.0
COc1cccc(CNc2ccc3c(c2)ncn3-c2ccccc2)c1OC | 48.0 | -0.7
Cc1ccccc1Nc1nccc(C2CCCN(C(=O)COc3ccc(F)cc3)C2)n1 (stereo not drawn) | 90.1* | -5.5
CCN(CC)CCC(c1ccc(OC)cc1)c1c(O)cc(OC)cc1OC (stereo not drawn) | 15.6 | -2.4
FC(F)(F)c1ccc2c(c1)Nc1ccccc1S2 | . | 11.9
CCCC(=O)NC(c1cccc(F)c1)c1ccc2cccnc2c1O (stereo not drawn) | 100.0* | 2.2
Cc1nc(-c2ccccc2)sc1C(=O)N1CCC(CC(=O)N2CCOCC2)CC1 | 9.9 | -6.1
CC(C)N1C(=O)C(C)(C(=O)Nc2cccc(Cl)c2)Oc2cccnc21 (stereo not drawn) | -6.7 | -1.3
COc1ccc(-c2c(C)oc3cc(OC(=O)c4ccc(OC)c(OC)c4)ccc3c2=O)cc1 | -1.6 | -2.2
CCOc1ccc(/C=C2\C(=O)Nc3ccc(Br)cc32)cc1 | 40.0 | -7.9
CCOC(=O)COc1ccc2c(c1)OC(=CC=Cc1ccccc1)C2=O | 10.7 | -2.3
Cc1ccc(C2=NN(C(=O)CN3CCOCC3)C(c3ccc(C)cc3)C2)cc1 (stereo not drawn) | 62.3* | -6.3
COc1cc(OC)c2c(c1C(CCN1CCCC1)c1ccc(N(C)C)cc1)OC(=O)CC2c1ccc(N(C)C)cc1 (stereo not drawn) | 100.3* | -10.0
SMILES | mHTT CaM bind | Pf apPOL inh
COc1cc(/C=c2\sc3nc4ccccc4n3c2=O)cc([N+](=O)[O-])c1O | 57.0* | 1.2
Cc1ccc(N(C(=O)Cc2ccccc2)C2C=CS(=O)(=O)C2)cc1Cl (stereo not drawn) | -4.4 | 3.0
N#CC1=C(N)Oc2cc(O)ccc2C1c1ccccc1Br (stereo not drawn) | 11.0 | -9.5
COc1cc(/C=C2\C(=O)ON=C2C)cc(Br)c1OCc1ccc(C)cc1 | 70.0* | 14.2
CN1CCN(c2ccc(C(=O)c3ccc(Br)cc3)cc2[N+](=O)[O-])CC1 | 56.9* | 3.5
N#C/C(=C\c1cccc(Br)c1)c1nc2ccccc2[nH]1 | 2.9 | -2.4
CCCCC[C@H](C)N1C[C@H](COCc2ccccc2)Oc2cc(N3CCC[C@H]3C(N)=O)ccc2S1(=O)=O | 41.7 | -17.8
CC(=O)N(CN1C(=O)C2CC=CCC2C1=O)c1ccccc1 (stereo not drawn) | -6.0 | 5.9
CCn1c(C2CCN(C(=O)Nc3ccsc3C(=O)OC)C2)nc2cccnc21 (stereo not drawn) | 3.2 | -1.1
O=[N+]([O-])c1ccc(NCCOCCO)c(Cl)c1 | -2.2 | -3.9
CC(C)(C)C1=CC(=O)c2c(ccc(C(C)(C)C)c2O)C1=O | 58.0* | 3.1
Cc1cc(C)c(S(=O)(=O)N2CCCC(C)(C(=O)NCc3ccccc3)C2)c(C)c1 (stereo not drawn) | 59.5* | -1.1
CCCC(=O)NC(c1ccccc1OC)c1ccc2cccnc2c1O (stereo not drawn) | 99.0* | 6.8
CCn1nccc1C(=O)N1CCC(Cc2nc3cccnc3n2CC(C)C)C1 (stereo not drawn) | 1.9 | -3.0
CCCC(=O)Sc1[s+]sc2c1-c1cc(C)ccc1NC2(C)C | 36.1 | .
COC(=O)c1cccc(C(=O)N2CCN(c3cc(C)ccc3C)CC2)n1 | 1.1 | -0.3
CCCn1cc2c3c(cccc31)CN(C(=O)c1ccc(OC)cc1)CC2 | 78.0* | -2.8
